# Measured values published in PubChem BioAssay AID588549 (Broad Institute, 2011).
# About 780 (0.22%) of roughly 360,000 compounds were called active. Cut-off read from the data, not from the text of the source: active = inhibition above about 8.5% (passing the limit was not always enough); inconclusive = no clear call, values can overlap the other calls. Many of the other results were omitted from the sample, so actives are more common in it than they were.
# System: Mycobacterium tuberculosis FadD28 fatty-acid-AMP ligase
# Experiment: inhibitors of FadD28 bisubstrate probe binding, primary screen, biochemical, fluorescence polarization, single point (AID 588549)
# Conditions: at 12.5 µM, active compounds read high
row,SMILES,inhibition
1,CN(CC#CCC(c1ccccc1)c1ccccc1)C(C)(C)C,-4.42% (inactive)
2,O=S(=O)(c1ccc(SCc2ccc(Br)cc2)nc1)N1CCOCC1,-1.66% (inactive)
3,CCC(C)N1C(=O)S/C(=C/c2ccc(Sc3nc4ccccc4[nH]3)o2)C1=O (stereo unspecified),-0.197% (inactive)
4,O=C(COC(=O)CNS(=O)(=O)c1ccc(F)c(F)c1F)NC1CCCC1,-2.7% (inactive)
5,COc1cc(CCC(=O)N2CCN(c3ccccc3Cl)CC2)cc(OC)c1OC,67.4% (active)
6,Cc1cc(OCC(=O)N2CCN(c3ncccn3)CC2)ccc1Cl,-3.44% (inactive)
7,COc1cc(/C=C2/C(=O)NN(c3cccc(Cl)c3)C2=O)cc(Br)c1O,14.2% (active)
8,Cn1c(=O)n(CCc2ccccc2)c(=O)c2c1nc1n2CCCN1c1ccccc1,-3.89% (inactive)
9,NNC(=O)COc1ccc(C2SCCS2)cc1,-1.11% (inactive)
10,COc1ccccc1CCCNC(=O)C1CCC(=O)N(CCN2CCOCC2)C1 (stereo unspecified),-0.246% (inactive)
11,COc1ccc(OC)c(S(=O)(=O)N(C)CC(=O)N2CCN(c3ccccc3)CC2)c1,-3.85% (inactive)
12,COc1cccc(N2C(=O)NC(=O)/C(=C\c3ccc([N+](=O)[O-])s3)C2=O)c1,16.4% (active)
13,COc1ccccc1OCCC(=O)OCC(=O)NCc1ccccc1,-1.13% (inactive)
14,Cc1ccc(S(=O)(=O)N(C)C)cc1NC(=O)COC(=O)c1c(C)noc1C,-3.04% (inactive)
15,CCOc1c(Br)cc(/C=C2\C(=O)N(CCC#N)N=C2C)cc1OC,-4.34% (inactive)
16,CC1(C)CC(=O)C=C(NCc2ccncc2)C1,1.4% (inactive)

row,SMILES,inhibition
1,CC(C)Cc1nn2c(=O)cc(O)nc2s1,0.338% (inactive)
2,O=C(OCC(=O)N1CCN(c2ccccc2)CC1)c1ccc([N+](=O)[O-])s1,0.124% (inactive)
3,CC(C)CCN1NC2(CCC(C)CC2)NC1=S (stereo unspecified),-3.86% (inactive)
4,COC(=O)c1ccc(CNC(=O)c2ccc(S(=O)(=O)N3CCCCCC3)cc2)cc1,1.15% (inactive)
5,O=C(C1Cc2ccccc2CN1C(=O)c1ccco1)N1CCN(c2ccccc2)CC1 (stereo unspecified),-0.0045% (inactive)
6,O=C(O)c1[nH]c2ccccc2c1C(c1cccc(O)c1)c1c(C(=O)O)[nH]c2ccccc12,28.9% (active)
7,COc1ccc(C(=O)NCc2ccc(C)cc2)cc1S(=O)(=O)N1CCCC1,28% (active)
8,O=C1c2ccccc2C2=Nc3ccccc3SC(c3ccccc3F)C12 (stereo unspecified),-4.89% (inactive)
9,CNS(=O)(=O)c1cnccc1N1CCN(c2cccc(C)c2)CC1,-0.922% (inactive)
10,COc1ccc(C(=O)c2c(C)c(CCC#N)n3ccccc23)c(OC)c1,-2.38% (inactive)
11,N#C/C(=C/c1ccc(N2CCCCC2)o1)C(=O)NCCc1c[nH]c2ccccc12,-1.59% (inactive)
12,CCOc1ccc(CCNC(=O)CN2C(=O)NC3(CCc4ccccc43)C2=O)cc1OCC (stereo unspecified),-4.62% (inactive)
13,Cc1cc(C)c(C#N)c(SCC(=O)N(CC(C)C)C2CCS(=O)(=O)C2)n1 (stereo unspecified),-3.78% (inactive)
14,Cc1ccc(N2CCN(S(=O)(=O)N(C)C)CC2)cc1Cl,0.0335% (inactive)
15,COc1cc(CCC(=O)Nc2ccncc2Cl)cc(OC)c1OC,-0.965% (inactive)
